# Bioassay records deposited in PubChem by National Center for Advancing Translational Sciences (NCATS).
# p53ts 39C tox = p53ts cell cytotoxicity, nonpermissive temperature. H1299-p53A138V viability at 39C, ATP luminescence, 24 h. 130,000 compounds, 1.5% hits. Potency, µM (top dose mostly 46.1 µM), without a hit: top-dose activity change, negative = cell killing, actives largely listed as cytotoxic. AID 902; note: nearly all actives have a fitted effect of over 55% in size
# FLuc inh = blocks Photinus pyralis firefly luciferase activity; 72,000 compounds, 2.2% hits; purified firefly luciferase, luminescence, 8 min; Potency, µM (doses to about 57.1 µM), without a hit: top-dose activity change, negative = inhibition, most hits filed as inhibitors; P08659; AID 411; note: nearly all actives have a fitted effect of over 40% in size
# Target sequence (P08659 whole entry, looked up): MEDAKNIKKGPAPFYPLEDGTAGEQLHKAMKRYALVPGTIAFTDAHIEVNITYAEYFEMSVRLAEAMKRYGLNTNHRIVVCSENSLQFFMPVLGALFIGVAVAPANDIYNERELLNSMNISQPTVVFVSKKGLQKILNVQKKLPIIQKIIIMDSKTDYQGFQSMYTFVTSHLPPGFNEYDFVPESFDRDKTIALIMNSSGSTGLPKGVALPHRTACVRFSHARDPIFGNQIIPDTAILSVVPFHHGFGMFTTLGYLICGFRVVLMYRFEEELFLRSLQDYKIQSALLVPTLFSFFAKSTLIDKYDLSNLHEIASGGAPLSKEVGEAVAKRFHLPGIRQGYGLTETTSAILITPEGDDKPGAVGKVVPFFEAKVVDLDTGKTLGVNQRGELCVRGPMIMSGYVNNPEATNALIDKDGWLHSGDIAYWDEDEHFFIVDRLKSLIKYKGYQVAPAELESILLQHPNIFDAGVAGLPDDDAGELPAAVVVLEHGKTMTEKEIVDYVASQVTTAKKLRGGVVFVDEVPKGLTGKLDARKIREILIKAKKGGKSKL
#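 Titration-based qHTS; buffer 50 mM imidazole pH 7.2, 50 mM KCl, 7 mM MgCl2, 10 uM ATP, 0.01% Tween 20, 0.05% BSA; luciferase/luciferin detector mix added after compound; 8 min, ambient; luminescence.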
# p53ts 32C tox = p53ts cell cytotoxicity, permissive temperature | H1299-p53A138V at 32C, ATP luminescence viability, 24 h | Potency, µM (series often up to 46.1 µM), for inactives: at the highest dose activity change, negative = cytotoxicity, most hits filed as cytotoxic | 130,000 compounds, 0.93% hits | AID 924;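 note: 0% = DMSO and -100% = full killing by reference compound; nearly all actives have a fitted effect of over 55% in size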
#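 Cells: H1299 p53ts (A138V), 600/well, pre-incubated 16–30 h at 37C. Cpd up to 46 uM, 24 h, 32C. Readout: ATPlite luminescence, 20 min RT. Normalization: DMSO vs tamoxifen 100 uM. AC50 by Hill equation.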
# * = called active by the depositor; ? = inconclusive; . = no result given; [ ] = dose if it differs, or a comment. Only some compounds are listed: those with a hit (about 2.6% of all), similar ones and a draw of the others. Calls come from the whole dose curve; as a rule, active = well fitted curve in the direction sought with a large enough effect; inconclusive = small, poorly fitted or top-dose-only effect, or another doubt; inactive = no such curve, though single readings can be large; an effect the other way counts as inactive or inconclusive. Unless noted, % is set by controls: 0 for no effect and ±100 for the full control effect; potency is the fitted concentration of half-maximal effect.
SMILES,p53ts 39C tox,FLuc inh,p53ts 32C tox
O=C(CC(=O)c1ccccc1)Nc1ccc2c(c1)OCCO2,?,20µM*,?
CS(=O)(=O)N(Cc1ccccc1)c1ccc(C(=O)Nc2ccc(Cl)cc2)cc1,-11%,.,10%
CCCCCn1c(-c2ccc(OC)c(OC)c2)nc2ccccc21,?,.,3%
CC(C)c1ccc(OC(=O)c2cc(-c3ccc4c(c3)OCCO4)on2)cc1,20µM*,.,13µM*
CCOC(=O)c1nc(NCc2ccc(Cl)cc2)c2c(C)noc2n1,-8%,.,9%
Cc1ccccc1-c1nc(-c2cccnc2)no1,-17%,?,-12%
Cc1cccc(OCC(=O)Nc2ccc(-c3nc4cc(C)ccc4o3)c(O)c2)c1,10µM*,.,-25%
CC1CCN(C(=O)c2cc(-c3ccc(Cl)cc3)on2)CC1,0%,.,8%
Cc1ccc2nc(-c3c[nH]c4ccccc34)c(Nc3ccccc3C)n2c1,6%,.,-1%
COc1ccc(Nc2ncccc2C(=O)Nc2ccccc2)cc1,-11%,-4%,-8%
O=c1c(NCCc2ccc(Cl)cc2)nccn1-c1ccccc1,1%,.,-3%
COc1ccccc1CNC(=O)c1cc2cc(C)ccc2n1C,-18%,.,?
Cn1c(=O)cc(OCCCC(=O)Nc2ccc(F)cc2)c2ccccc21,-19%,.,0%
CC1Cn2cc(C(=O)Nc3cccc(C(F)(F)F)c3)c(=O)c3c(Cl)ccc(c32)O1 (centres undefined),.,.,-5%
O=C(COC(=O)c1cccc(NC(=O)c2ccc(Br)cc2)c1)c1ccc(Cl)cc1,?,.,-30%
COc1ccc(OC)c2sc(N3CCN(c4ccccc4)CC3)nc12,-28%,25µM*,-24%
CCNc1c(C(=O)O)ccc2c1C(=O)c1ccccc1C2=O,-1%,.,.
COc1ccc(C(=O)Nc2cccc(C(=O)N3CCCC3)c2)cc1,-15%,-15%,-10%
COc1ccc(OC)c2sc(N3CCN(C(=O)C(C)(C)C)CC3)nc12,7.9µM*,.,16µM*
Cc1ccnc(NC(=O)CCC2CCCCC2)c1,13µM*,20µM*,13µM*
O=C1c2sc3nc4ccccc4n3c2C(=O)N1c1ccccc1Cl,-12%,-6%,-2%
CCOc1cccc(-c2nc3cc(C)ccc3o2)c1,?,7.9µM*,16µM*
C[N@@+]1(Cc2ccc(Cl)c(Cl)c2)CCC[C@@H]1c1ccc[n+](Cc2ccc(Cl)c(Cl)c2)c1,5%[9.22 µM],2%[11.4 µM],8%[9.22 µM]
CC(=O)c1cccc(NC(=O)c2cnn(-c3cccc(C)c3)c2-n2cccc2)c1,-25%,.,-2%
COC(=O)c1sc2nc3c(cc2c1N)COC(C)(C)C3,?,13µM*,?
SMILES,p53ts 39C tox,FLuc inh,p53ts 32C tox
O=C(CCCn1c(=O)[nH]c2ccsc2c1=O)N1CCN(c2cccc(C(F)(F)F)c2)CC1,7%,.,9%
O=C1CC(c2nnc(Cc3ccc(F)cc3)o2)CN1c1ccccc1 (centres undefined),9%,.,-4%
CCOc1ccc(NC(=O)CCCn2c(C)c3cnn(-c4ccccc4)c(=O)c3c2C)cc1,-10%,.,8%
COc1cccc(-n2c(=O)c3cc(OC)c(OC)cc3n(CC(=O)Nc3ccc(F)cc3)c2=O)c1,11%,.,-4%
CC[C@H](C)N(C)C(=O)c1cc2ccccc2c(-c2ccccc2Cl)n1,-17%,-5%,19%
CC(C)(C(=O)O)c1ccc([C@@H](O)CCCN2CCC(C(O)(c3ccccc3)c3ccccc3)CC2)cc1,.,1%,.
CCOc1ccc(-c2cc(CCCC(=O)NCc3cccnc3)no2)cc1,?,13µM*,16µM*
O=C1NCCCC2c3cc(O)c4ccccc4c3OC12N1CCCCC1 (centres undefined),7.9µM*,-5%,6.3µM*
COc1cc(NC(=O)c2ccccc2)cc(OC)c1,-8%,-1%,-3%
CS(=O)(=O)N1CCC2(CC1)CN(Cc1nccs1)C2,1%,0%[11.4 µM],2%
CC1=NN(c2ccccc2)C(=O)/C1=C\c1cc(C)n(-c2ccccc2)c1C,20%,.,.
C=Cc1ccc(Cn2c(C(=O)O)c(CNCCc3ccccc3)c3ccc(C)cc32)cc1,?,.,38%
CN(C)c1ccc(-c2nc3ccccc3n2C)cc1,0.79µM*,0.63µM*,1.6µM*
Cc1nnc(Sc2nc(Sc3nnc(C)s3)nc(N3CCN(C)CC3)n2)s1,4µM*,3%,20µM*
CCOc1ccc(-c2nc(SCC(=O)Nc3ccc4c(c3)OCCO4)c(-c3ccc(F)cc3)[nH]2)cc1,16µM*,.,-29%
